Read-out in test [1]: NAD(P)H dehydrogenase [quinone] 1 (NQO1), NQO1 (gene 1728)
The test is described as follows: LTEA_HepaRG_NQO1: Life Technologies and Expression Analysis (LTEA) Assay for NAD(P)H dehydrogenase [quinone] 1 (NQO1) using HepaRG (AID 2283526). The conditions noted are these: mRNA level, 48 h; actives raise or lower the signal. In short, it runs like this:
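qRT-PCR read-out (Fluidigm TaqMan), normalized to three housekeeping genes, after 48 h chemical exposure of HepaRG cells. Concentrations: eight points, top 100 uM, half-log steps, 0.5% DMSO vehicle. Gain or loss of signal fitted relative to DMSO.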

Read-out in test [2]: Nuclear factor erythroid 2-related factor 2 (Homo sapiens) (UniProt Q16236)
Put plainly: LTEA_HepaRG_NFE2L2: Life Technologies and Expression Analysis (LTEA) Assay for Nuclear factor erythroid 2-related factor 2 (NFE2L2) Transcription Factor using HepaRG (AID 2283527). To be noted: mRNA level, 48 h; actives raise or lower the signal. In short, it runs like this: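 Human liver HepaRG line treated in duplicate for 48 h with an eight-point series topping at 100 uM. Gene expression of NFE2L2 by qRT-PCR, bidirectionally fitted against the vehicle control.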

Read-out in test [3]: succinate dehydrogenase complex iron sulfur subunit B (SDHB), SDHB (gene 6390)
Put plainly: LTEA_HepaRG_SDHB: Life Technologies and Expression Analysis (LTEA) Assay for succinate dehydrogenase complex iron sulfur subunit B (SDHB) using HepaRG (AID 2283528). To be noted: mRNA level, 48 h; actives raise or lower the signal. In short, it runs like this:
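SDHB transcript level read by TaqMan qRT-PCR, housekeeping-normalised (ACTB, GAPDH, POLR2A), after 48 h chemical treatment of plated HepaRG cells; eight concentrations top 100 uM, half-log steps, 0.5% DMSO, duplicates; fitted both directions against DMSO.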

Read-out in test [4]: Signal transducer and activator of transcription 3 (Homo sapiens) (UniProt P40763)
The test is described as follows: LTEA_HepaRG_STAT3: Life Technologies and Expression Analysis (LTEA) Assay for Signal transducer and activator of transcription (STAT3) using HepaRG (AID 2283529). To be noted: mRNA level, 48 h; actives raise or lower the signal. An outline of the steps:
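In this transcriptional endpoint, HepaRG cultures receive test chemicals at up to 100 uM for 48 h, tested in duplicate. STAT3 mRNA is normalized to ACTB, GAPDH and POLR2A.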

Read-out in test [5]: solute carrier (SLCO1B1), SLCO1B1 (gene 10599)
Put plainly: LTEA_HepaRG_SLCO1B1: Life Technologies and Expression Analysis (LTEA) Assay for solute carrier (SLCO1B1) using HepaRG (AID 2283530). To be noted: mRNA level, 48 h; actives raise or lower the signal. In short, it runs like this:
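SLCO1B1 transcript read by qRT-PCR (Fluidigm arrays), normalized to three housekeeping genes, after 48 h chemical exposure of HepaRG cells; bidirectional concentration-response fitting versus 0.5% DMSO baseline. Eight-point half-log series, maximum 100 uM.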

Read-out in test [6]: sulfotransferase 2A1 (SULT2A1), SULT2A1 (gene 6822)
The test is described as follows: LTEA_HepaRG_SULT2A1: Life Technologies and Expression Analysis (LTEA) Assay for sulfotransferase 2A1 (SULT2A1) using HepaRG (AID 2283531). To be noted: mRNA level, 48 h; actives raise or lower the signal. In short, it runs like this:
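HepaRG, 48 h chemical exposure, 8-pt half-log curve from 100 uM in 0.5% DMSO, duplicates. Readout: TaqMan qRT-PCR of SULT2A1 mRNA, housekeeping-normalized. Bidirectional fit vs DMSO baseline.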

Read-out in test [7]: Transforming Growth Factor (TGFA), TGFA (gene 7039)
The test is described as follows: LTEA_HepaRG_TGFA: Life Technologies and Expression Analysis (LTEA) Assay for Transforming Growth Factor (TGFA) using HepaRG (AID 2283532). To be noted: mRNA level, 48 h; actives raise or lower the signal. In short, it runs like this: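 Gene expression of TGFA was quantified by qRT-PCR after human HepaRG cells were treated for 48 h with test chemicals (eight concentrations, highest 100 uM, 0.5% DMSO). Activity in either direction was fitted relative to DMSO.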

Read-out in test [8]: Transforming Growth Factor (TGFB1), TGFB1 (gene 7040)
Put plainly: LTEA_HepaRG_TGFB1: Life Technologies and Expression Analysis (LTEA) Assay for Transforming Growth Factor (TGFB1) Transporter using HepaRG (AID 2283533). The conditions noted are these: mRNA level, 48 h; actives raise or lower the signal. In short, it runs like this: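 qRT-PCR readout of TGFB1 transcript in HepaRG lysates, normalized to three housekeeping genes; gain or loss of signal fitted relative to 0.5% DMSO vehicle. Exposure: 48 h, 8-point curve from 100 uM, duplicate wells.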

Read-out in a further test: TIMP1, TIMP1 (gene 7076)
The test is described as follows: LTEA_HepaRG_TIMP1: Life Technologies and Expression Analysis (LTEA) Assay for TIMP1 using HepaRG (AID 2283534). The conditions noted are these: mRNA level, 48 h; actives raise or lower the signal. An outline of the steps:
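HepaRG, 48 h exposure, 8-pt half-log series from 100 uM in 0.5% DMSO, duplicates; TIMP1 transcript by Fluidigm qRT-PCR, housekeeping-normalized; bidirectional curve fit vs DMSO baseline.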

Read-out in test [9]: Tumor necrosis factor receptor 1 (TNFRSF1A), TNFRSF1A (gene 7132)
The test is described as follows: LTEA_HepaRG_TNFRSF1A: Life Technologies and Expression Analysis (LTEA) Assay for Tumor necrosis factor receptor 1 (TNFRSF1A) using HepaRG (AID 2283535). The conditions noted are these: mRNA level, 48 h; actives raise or lower the signal. In short, it runs like this:
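HepaRG, 48 h plating then 48 h chemical exposure, serum-free induction media; 8-pt CRC from 100 uM, half-log, 0.5% DMSO vehicle, duplicates. Readout: TaqMan qRT-PCR (Fluidigm), housekeeping-gene normalized; bidirectional fit vs DMSO.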

Read-out in test [10]: Thyroid Hormone Responsive (THRSP), THRSP (gene 7069)
Put plainly: LTEA_HepaRG_THRSP: Life Technologies and Expression Analysis (LTEA) Assay for Thyroid Hormone Responsive (THRSP) using HepaRG (AID 2283536). The conditions noted are these: mRNA level, 48 h; actives raise or lower the signal. An outline of the steps:
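Cell model: human HepaRG, approx. 100,000 cells/well, 0.5% DMSO vehicle. Exposure lasts 48 h; phenobarbital 1 mM serves as induction positive control. Gene expression is measured by qRT-PCR against three endogenous control genes.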

Read-out in test [11]: Cellular tumor antigen p53 (Homo sapiens) (UniProt P04637)
The test is described as follows: LTEA_HepaRG_TP53: Life Technologies and Expression Analysis (LTEA) Assay for Tumor Protein P53 (TP53) using HepaRG (AID 2283537). To be noted: mRNA level, 48 h; actives raise or lower the signal. In short, it runs like this: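 TP53 transcript measured by qRT-PCR, normalized to three housekeeping genes, after 48 h treatment of human HepaRG cultures with chemicals from 100 uM downward in half-log steps (0.5% DMSO vehicle, serum-free induction medium). Up- or down-regulation fitted against DMSO.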

Read-out in test [12]: UDP glucuronosyltransferase (UGT1A1), UGT1A1 (gene 54658)
The test is described as follows: LTEA_HepaRG_UGT1A1: Life Technologies and Expression Analysis (LTEA) Assay for UDP glucuronosyltransferase (UGT1A1) using HepaRG (AID 2283538). The conditions noted are these: mRNA level, 48 h; actives raise or lower the signal. In short, it runs like this: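 HepaRG, 48 h chemical exposure (top 100 uM, half-log 8-pt, 0.5% DMSO vehicle), duplicate wells; qRT-PCR (TaqMan, Fluidigm array) for UGT1A1 mRNA, housekeeping-normalized; bidirectional curve fit vs DMSO baseline.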

Read-out in test [13]: UDP glucuronosyltransferase (UGT1A6), UGT1A6 (gene 54578)
Put plainly: LTEA_HepaRG_UGT1A6: Life Technologies and Expression Analysis (LTEA) Assay for UDP glucuronosyltransferase (UGT1A6) using HepaRG (AID 2283539). To be noted: mRNA level, 48 h; actives raise or lower the signal. An outline of the steps:
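qRT-PCR readout of UGT1A6 mRNA (normalized to ACTB/GAPDH/POLR2A) in differentiated HepaRG cells after 48 h chemical exposure; 8 concentrations, top 100 uM, half-log steps, 0.5% DMSO. Bidirectional curve fit relative to DMSO baseline.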

Read-out in test [14]: X-box binding protein 1 (XBP1), XBP1 (gene 7494)
Put plainly: LTEA_HepaRG_XBP1: Life Technologies and Expression Analysis (LTEA) Assay for X-box binding protein 1 (XBP1) using HepaRG (AID 2283540). To be noted: mRNA level, 48 h; actives raise or lower the signal. In short, it runs like this: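 HepaRG, 48 h exposure, 8-pt half-log CRC top 100 uM, 0.5% DMSO vehicle, duplicates. Readout: TaqMan qRT-PCR of XBP1 mRNA, housekeeping-normalised (ACTB/GAPDH/POLR2A); bidirectional fit vs DMSO baseline.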

The nature of test [15]: LTEA_HepaRG_LDH_cytotoxicity: Cytotoxicity Assessment in the Life Technologies and Expression Analysis (LTEA) Assay (AID 2283563; active = hit-call score of the fitted dose curve at least 0.9, where 1 is the maximum). In short, it runs like this:
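HepaRG (human liver line), 48 h exposure, 8-pt half-log series from 100 uM, 0.5% DMSO vehicle, duplicates. Read-out: LDH in spent medium. Positive-direction fit vs DMSO baseline.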

For test [16], the target named is Cellular tumor antigen p53 (Homo sapiens) (UniProt P04637). Put plainly: TOX21_p53_BLA_p2_ratio: Tox21 HCT-116 p53 Agonism Beta-lactamase Assay, Ratio, Phase 2 (AID 2283592; active = hit-call score of the fitted dose curve at least 0.9, where 1 is the maximum). An outline of the steps: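 Readout: blue/green (460/530 nm) FRET emission ratio after 2 h CCF4-AM loading at room temperature, excitation 405 nm. HCT116 p53 bla cells, 16 h compound exposure at 37C, 5% CO2; agonist direction fitted against DMSO baseline.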

A short description of test [17]: TOX21_p53_BLA_p3_viability: Viability Assessment in the Tox21 HCT-116 p53 Agonism Beta-lactamase Assay, Phase 3 (AID 2283593; active = hit-call score of the fitted dose curve at least 0.9, where 1 is the maximum;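 also: cells exposed to compound for 16 h before reading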). An outline of the steps:
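HCT-116 cells (4000/well) rested 5 h at 37C, then got DMSO compounds by pin tool (217-fold dilution) for 16 h at 37C, 5% CO2. After the bla read, CellTiter-Glo was added and luminescence read at 30 min, room temperature.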

Test [18] in a line: TOX21_p53_BLA_p2_viability: Viability Assessment in the Tox21 HCT-116 p53 Agonism Beta-lactamase Assay, Phase 2 (AID 2283591; active = hit-call score of the fitted dose curve at least 0.9, where 1 is the maximum;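 also: actives lower the ATP signal meaning cytotoxicity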). An outline of the steps:
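HCT-116 p53-bla cells (4000/well) rested 5 h at 37C, then received compounds in DMSO (217-fold dilution) for 16 h at 37C, 5% CO2. After the CCF4 read, CellTiter-Glo was added; ATP luminescence was read after 30 min at room temperature.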

Consider three molecules from PubChem BioAssay (EPA / NIEHS).

Results filed as inconclusive are left out. Active and inactive are the calls of the source. The calls were made as follows, unless noted: active = hit-call score of the fitted dose curve at least 0.9, where 1 is the maximum; inactive = score below 0.9.

A word on the AC50: it is the concentration giving half of the maximal activity seen.

Chain of Nuclear factor erythroid 2-related factor 2 (Homo sapiens) (Q16236 whole entry, looked up): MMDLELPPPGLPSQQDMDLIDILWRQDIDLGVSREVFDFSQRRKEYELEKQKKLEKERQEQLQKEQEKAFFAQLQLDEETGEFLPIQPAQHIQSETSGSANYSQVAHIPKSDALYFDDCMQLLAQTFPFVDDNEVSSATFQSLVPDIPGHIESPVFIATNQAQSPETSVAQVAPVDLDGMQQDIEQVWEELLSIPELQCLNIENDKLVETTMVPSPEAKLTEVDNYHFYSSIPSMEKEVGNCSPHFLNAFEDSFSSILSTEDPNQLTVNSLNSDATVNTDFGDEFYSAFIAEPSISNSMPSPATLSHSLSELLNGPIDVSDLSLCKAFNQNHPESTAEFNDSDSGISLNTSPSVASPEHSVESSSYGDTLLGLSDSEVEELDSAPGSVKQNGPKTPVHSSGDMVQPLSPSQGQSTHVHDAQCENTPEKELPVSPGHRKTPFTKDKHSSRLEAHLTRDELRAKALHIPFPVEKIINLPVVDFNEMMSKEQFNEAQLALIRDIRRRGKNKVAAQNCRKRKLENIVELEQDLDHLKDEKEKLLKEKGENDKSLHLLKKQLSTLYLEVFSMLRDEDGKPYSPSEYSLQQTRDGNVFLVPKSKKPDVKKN
Chain of Cellular tumor antigen p53 (Homo sapiens) (P04637 whole entry, looked up): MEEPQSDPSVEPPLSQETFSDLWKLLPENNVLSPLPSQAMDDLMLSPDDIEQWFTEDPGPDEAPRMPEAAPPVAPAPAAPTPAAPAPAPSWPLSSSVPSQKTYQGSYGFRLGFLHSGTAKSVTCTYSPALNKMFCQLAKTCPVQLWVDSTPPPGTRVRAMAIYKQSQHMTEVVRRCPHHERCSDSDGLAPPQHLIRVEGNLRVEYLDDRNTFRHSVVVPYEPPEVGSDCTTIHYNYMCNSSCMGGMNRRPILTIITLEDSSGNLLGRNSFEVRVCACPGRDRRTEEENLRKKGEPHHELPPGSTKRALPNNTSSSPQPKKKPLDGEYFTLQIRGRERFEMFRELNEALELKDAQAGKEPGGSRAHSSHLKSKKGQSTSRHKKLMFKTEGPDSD
Chain of Signal transducer and activator of transcription 3 (Homo sapiens) (P40763 whole entry, looked up): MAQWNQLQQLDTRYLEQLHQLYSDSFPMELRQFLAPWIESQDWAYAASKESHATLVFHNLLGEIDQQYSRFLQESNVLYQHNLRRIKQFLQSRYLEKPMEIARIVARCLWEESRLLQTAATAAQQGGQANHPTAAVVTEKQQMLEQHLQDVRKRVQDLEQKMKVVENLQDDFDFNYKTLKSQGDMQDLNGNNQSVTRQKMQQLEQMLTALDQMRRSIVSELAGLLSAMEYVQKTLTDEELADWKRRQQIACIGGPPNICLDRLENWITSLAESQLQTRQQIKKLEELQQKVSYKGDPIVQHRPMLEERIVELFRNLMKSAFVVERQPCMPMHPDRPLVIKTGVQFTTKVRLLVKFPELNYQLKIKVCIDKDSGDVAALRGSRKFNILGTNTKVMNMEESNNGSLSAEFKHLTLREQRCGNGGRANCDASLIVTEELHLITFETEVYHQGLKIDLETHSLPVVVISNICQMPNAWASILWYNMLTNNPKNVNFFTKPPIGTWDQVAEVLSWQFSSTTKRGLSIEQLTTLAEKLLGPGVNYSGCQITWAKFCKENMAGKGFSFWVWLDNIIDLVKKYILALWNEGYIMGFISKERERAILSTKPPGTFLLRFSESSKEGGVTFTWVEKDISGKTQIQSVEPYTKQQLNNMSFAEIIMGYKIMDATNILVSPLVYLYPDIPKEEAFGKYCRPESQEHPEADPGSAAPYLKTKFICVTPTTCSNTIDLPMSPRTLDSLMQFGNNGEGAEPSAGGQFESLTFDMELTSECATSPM

With `CN1COCN(Cc2cnc(Cl)s2)C1=N[N+](=O)[O-]`, the call in [1], in test [2], in test [3], in test [4], in test [5] and in test [6] was inactive. Moreover, the outcome in test [7] is “inactive”; in test [8] it was “inactive”; in the test with TIMP1, TIMP1 (gene 7076), “inactive”; in [9], “inactive”; in test [10], “inactive”; in test [11], “inactive”. The result in test [12], in [13], in [14], in test [15], in test [16] and in [17] was inactive.

As to `CCCSP(=O)(OCC)Oc1ccc(Br)cc1Cl` (stereo not given), the molecule was called inactive in test [1], in test [2], in [3], in test [4], in test [5] and in test [6]. Also, the outcome was “inactive” in test [7]; “inactive” in [8]; “inactive” with TIMP1, TIMP1 (gene 7076); “inactive” in test [9]; “inactive” in test [10]; “inactive” in [11]. The molecule was classed as inactive in test [13], in test [14], in [15], in [18] and in test [16]. For the same molecule, the AC50 in test [12] was 15.1 µM (active).

On to `CCOC(=O)CC(SP(=O)(OC)OC)C(=O)OCC` (stereo not given), for which the result in test [1], in test [2], in test [3], in test [4], in test [5] and in test [6] was inactive. The outcome in [7] is “inactive”; in test [8], “inactive”; with TIMP1, TIMP1 (gene 7076) it was “inactive”; in test [9], “inactive”; in test [10], “inactive”; in [11] it was “inactive”. Besides, the outcome in [12], in test [13], in [14], in test [15], in test [18] and in [16] was inactive. In addition, the molecule was classed as inactive in [17].
